Experimental findings from ChEMBL document CHEMBL2218924, “A broad activity screen in support of a chemogenomic map for kinase signalling research and drug discovery” (Biochem J, 2013) are described below.

The target of assay [1] is Death-associated protein kinase 1 (Homo sapiens) (UniProt P53355). The settings on record: at 10 µM.
For assay [2], the target named is Death-associated protein kinase 2 (Homo sapiens) (UniProt Q9UIK4). The following applies: at 1 µM.
Assay [3] shares this target. The settings on record: at 10 µM.
For assay [4], the target named is T1, Serine/threonine-protein kinase DCLK2 (Homo sapiens) (UniProt Q8N568).
T1 sequence (whole entry): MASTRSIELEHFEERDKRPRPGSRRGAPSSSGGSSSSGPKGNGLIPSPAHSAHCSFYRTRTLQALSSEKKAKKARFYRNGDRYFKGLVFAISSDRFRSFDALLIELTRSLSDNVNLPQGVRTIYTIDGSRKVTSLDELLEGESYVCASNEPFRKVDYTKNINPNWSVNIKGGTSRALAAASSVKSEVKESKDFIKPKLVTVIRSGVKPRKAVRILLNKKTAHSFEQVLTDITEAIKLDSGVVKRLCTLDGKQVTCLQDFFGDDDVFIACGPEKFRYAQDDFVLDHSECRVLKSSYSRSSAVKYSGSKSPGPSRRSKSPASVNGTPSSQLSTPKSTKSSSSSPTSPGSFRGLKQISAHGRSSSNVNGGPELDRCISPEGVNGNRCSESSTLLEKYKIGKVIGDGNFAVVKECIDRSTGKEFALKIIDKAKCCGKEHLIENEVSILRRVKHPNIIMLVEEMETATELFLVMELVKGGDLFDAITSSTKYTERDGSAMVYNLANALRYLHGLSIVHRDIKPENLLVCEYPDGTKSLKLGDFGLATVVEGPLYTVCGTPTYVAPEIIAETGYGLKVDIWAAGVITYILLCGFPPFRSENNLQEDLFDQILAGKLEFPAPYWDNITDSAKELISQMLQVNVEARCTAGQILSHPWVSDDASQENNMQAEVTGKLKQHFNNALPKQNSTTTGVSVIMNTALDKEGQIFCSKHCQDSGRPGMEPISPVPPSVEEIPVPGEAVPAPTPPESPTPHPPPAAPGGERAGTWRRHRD
The following applies: at 1 µM.

The target of assay [5] is T1, Serine/threonine-protein kinase DCLK2 (Homo sapiens). The settings on record: at 10 µM.
Assay [6] concerns the target T2, Discoidin domain-containing receptor 2 (Homo sapiens) (UniProt Q16832).
T2 sequence (whole entry): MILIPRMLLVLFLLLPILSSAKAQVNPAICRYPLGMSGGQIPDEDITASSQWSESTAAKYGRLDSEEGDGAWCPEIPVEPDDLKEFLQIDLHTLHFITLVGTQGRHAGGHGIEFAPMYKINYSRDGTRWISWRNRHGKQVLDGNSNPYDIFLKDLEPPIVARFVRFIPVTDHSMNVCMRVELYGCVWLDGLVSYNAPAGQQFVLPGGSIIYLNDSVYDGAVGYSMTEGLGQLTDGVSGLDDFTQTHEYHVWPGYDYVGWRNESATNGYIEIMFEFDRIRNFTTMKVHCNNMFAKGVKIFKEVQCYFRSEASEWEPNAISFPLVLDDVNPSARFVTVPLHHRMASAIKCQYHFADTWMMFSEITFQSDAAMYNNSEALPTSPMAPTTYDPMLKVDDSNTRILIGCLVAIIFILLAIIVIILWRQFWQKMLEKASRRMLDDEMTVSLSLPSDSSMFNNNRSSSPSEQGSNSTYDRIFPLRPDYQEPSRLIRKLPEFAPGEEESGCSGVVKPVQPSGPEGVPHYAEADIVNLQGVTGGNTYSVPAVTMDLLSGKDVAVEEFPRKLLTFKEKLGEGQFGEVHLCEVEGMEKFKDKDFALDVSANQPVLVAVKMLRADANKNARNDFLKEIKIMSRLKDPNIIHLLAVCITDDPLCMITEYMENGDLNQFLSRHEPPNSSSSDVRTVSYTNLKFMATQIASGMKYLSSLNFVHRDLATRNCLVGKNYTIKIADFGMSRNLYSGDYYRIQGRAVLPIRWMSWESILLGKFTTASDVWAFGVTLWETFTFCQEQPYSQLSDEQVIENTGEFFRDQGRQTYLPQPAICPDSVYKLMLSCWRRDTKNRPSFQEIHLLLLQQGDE
The following applies: at 1 µM.

Assay [7] concerns the target T2, Discoidin domain-containing receptor 2 (Homo sapiens). The settings on record: at 10 µM.
Assay [8] has as its target T3, Myotonin-protein kinase (Homo sapiens) (UniProt Q09013).
T3 sequence (whole entry): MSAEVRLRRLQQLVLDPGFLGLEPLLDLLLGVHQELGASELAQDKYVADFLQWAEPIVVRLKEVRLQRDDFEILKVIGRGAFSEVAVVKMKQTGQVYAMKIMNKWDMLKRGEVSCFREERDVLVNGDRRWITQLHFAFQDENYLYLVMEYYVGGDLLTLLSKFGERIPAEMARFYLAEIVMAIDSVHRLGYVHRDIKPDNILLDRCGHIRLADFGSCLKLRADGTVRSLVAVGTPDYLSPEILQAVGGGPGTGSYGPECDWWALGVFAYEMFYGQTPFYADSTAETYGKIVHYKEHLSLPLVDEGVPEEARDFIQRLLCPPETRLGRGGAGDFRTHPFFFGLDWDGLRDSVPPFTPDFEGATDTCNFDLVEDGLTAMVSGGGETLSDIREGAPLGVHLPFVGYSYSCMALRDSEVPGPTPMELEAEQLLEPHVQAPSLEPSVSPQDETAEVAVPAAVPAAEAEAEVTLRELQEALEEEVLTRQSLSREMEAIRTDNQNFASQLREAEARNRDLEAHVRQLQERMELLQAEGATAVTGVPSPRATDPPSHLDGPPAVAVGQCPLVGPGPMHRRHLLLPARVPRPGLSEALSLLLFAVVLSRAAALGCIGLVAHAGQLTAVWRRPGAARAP
The following applies: at 1 µM.

Assay [9] deals with T3, Myotonin-protein kinase (Homo sapiens). The settings on record: at 10 µM.
Assay [10] has as its target T4, Serine/threonine-protein kinase 17A (Homo sapiens) (UniProt Q9UEE5).
T4 sequence (whole entry): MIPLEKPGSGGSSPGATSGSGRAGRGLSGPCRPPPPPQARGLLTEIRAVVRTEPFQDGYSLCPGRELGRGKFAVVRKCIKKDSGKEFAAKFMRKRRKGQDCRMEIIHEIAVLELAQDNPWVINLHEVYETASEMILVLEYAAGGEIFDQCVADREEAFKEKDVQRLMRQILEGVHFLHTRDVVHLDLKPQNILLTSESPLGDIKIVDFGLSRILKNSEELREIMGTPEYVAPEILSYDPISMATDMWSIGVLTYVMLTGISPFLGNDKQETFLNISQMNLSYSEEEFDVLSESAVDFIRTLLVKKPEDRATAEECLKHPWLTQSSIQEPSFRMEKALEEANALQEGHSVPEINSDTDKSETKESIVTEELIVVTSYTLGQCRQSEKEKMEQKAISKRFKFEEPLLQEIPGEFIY
The following applies: at 1 µM.

In assay [11] the target is T4, Serine/threonine-protein kinase 17A (Homo sapiens). The settings on record: at 10 µM.
In assay [12] the target is T5, Dual specificity tyrosine-phosphorylation-regulated kinase 2 (Homo sapiens) (UniProt Q92630).
T5 sequence (whole entry): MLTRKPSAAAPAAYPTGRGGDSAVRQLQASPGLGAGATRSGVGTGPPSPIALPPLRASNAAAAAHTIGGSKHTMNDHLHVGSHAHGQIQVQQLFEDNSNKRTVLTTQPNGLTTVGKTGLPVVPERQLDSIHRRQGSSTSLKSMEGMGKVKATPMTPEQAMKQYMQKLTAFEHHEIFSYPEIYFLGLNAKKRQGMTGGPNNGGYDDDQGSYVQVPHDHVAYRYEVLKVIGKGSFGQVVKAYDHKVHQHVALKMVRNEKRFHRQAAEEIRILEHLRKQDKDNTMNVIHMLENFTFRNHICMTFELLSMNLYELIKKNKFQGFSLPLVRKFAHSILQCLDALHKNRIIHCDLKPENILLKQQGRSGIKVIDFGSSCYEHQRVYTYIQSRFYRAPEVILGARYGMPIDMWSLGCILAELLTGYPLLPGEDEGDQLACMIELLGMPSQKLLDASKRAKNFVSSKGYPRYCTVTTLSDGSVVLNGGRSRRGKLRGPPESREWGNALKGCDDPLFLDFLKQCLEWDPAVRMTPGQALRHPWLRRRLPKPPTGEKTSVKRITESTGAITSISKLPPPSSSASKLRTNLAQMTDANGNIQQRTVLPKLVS
The settings on record: at 1 µM.

For assay [13], the target named is T5, Dual specificity tyrosine-phosphorylation-regulated kinase 2 (Homo sapiens). The following applies: at 10 µM.
Assay [14] concerns the target T6, Ephrin type-A receptor 1 (Homo sapiens) (UniProt P21709).
T6 sequence (whole entry): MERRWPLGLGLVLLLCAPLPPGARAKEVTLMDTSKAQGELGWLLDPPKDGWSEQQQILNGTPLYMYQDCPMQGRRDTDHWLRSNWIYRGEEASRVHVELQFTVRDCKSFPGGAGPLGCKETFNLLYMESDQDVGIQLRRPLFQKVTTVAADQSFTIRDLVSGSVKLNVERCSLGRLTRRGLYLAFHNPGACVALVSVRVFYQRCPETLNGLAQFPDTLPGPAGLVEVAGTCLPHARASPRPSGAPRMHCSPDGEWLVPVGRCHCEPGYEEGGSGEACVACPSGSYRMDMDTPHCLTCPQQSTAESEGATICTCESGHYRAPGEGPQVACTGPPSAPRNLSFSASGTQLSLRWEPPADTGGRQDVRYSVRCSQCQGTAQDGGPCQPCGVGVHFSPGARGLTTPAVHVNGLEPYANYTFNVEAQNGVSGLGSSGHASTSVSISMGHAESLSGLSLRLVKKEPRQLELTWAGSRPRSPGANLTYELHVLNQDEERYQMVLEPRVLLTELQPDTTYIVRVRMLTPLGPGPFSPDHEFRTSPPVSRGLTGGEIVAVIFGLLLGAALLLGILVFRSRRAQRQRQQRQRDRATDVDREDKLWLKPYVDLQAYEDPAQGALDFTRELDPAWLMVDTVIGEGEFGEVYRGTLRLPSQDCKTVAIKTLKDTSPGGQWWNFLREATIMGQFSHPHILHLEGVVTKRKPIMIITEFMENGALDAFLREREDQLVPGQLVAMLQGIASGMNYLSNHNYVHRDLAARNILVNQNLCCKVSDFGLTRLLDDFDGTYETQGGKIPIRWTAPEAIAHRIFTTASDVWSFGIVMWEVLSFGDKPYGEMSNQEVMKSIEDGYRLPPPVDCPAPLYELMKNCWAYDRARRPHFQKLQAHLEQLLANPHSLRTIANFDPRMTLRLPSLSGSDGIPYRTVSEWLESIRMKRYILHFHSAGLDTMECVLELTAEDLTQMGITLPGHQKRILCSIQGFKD
The settings on record: at 1 µM.

Assay [15] concerns the target T6, Ephrin type-A receptor 1 (Homo sapiens). The settings on record: at 10 µM.
Assay [16] concerns the target Ephrin type-A receptor 2 (Homo sapiens) (UniProt P29317). The following applies: at 1 µM.
The target is the same in assay [17]. The settings on record: at 10 µM.
The target of assay [18] is T7, Ephrin type-A receptor 3 (Homo sapiens) (UniProt P29320).
T7 sequence (whole entry): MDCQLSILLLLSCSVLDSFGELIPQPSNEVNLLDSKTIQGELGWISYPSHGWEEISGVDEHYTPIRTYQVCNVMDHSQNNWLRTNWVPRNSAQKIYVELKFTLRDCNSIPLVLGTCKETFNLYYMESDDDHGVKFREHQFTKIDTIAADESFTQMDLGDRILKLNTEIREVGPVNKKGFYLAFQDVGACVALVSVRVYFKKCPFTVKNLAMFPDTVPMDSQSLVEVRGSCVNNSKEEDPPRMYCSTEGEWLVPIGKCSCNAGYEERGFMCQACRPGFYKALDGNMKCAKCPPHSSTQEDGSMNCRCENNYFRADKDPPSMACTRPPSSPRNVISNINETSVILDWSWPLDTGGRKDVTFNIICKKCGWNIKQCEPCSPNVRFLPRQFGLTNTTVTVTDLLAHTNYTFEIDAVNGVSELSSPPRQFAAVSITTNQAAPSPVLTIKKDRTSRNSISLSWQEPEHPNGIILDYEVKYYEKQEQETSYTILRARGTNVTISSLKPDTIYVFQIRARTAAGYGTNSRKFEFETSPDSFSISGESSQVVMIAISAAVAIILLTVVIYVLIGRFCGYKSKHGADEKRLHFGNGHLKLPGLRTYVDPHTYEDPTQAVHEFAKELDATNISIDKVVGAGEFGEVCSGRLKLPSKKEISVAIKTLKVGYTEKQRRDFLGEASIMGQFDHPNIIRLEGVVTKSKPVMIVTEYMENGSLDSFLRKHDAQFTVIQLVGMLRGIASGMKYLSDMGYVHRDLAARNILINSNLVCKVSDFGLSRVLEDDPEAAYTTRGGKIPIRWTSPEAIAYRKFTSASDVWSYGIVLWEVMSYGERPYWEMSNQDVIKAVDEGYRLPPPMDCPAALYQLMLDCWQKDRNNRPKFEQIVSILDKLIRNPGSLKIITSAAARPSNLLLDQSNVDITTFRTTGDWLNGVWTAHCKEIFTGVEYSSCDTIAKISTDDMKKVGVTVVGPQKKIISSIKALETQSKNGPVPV
The following applies: at 1 µM.

Each structure is given as a SMILES string.

Chain of Death-associated protein kinase 2 (Homo sapiens) (Q9UIK4 whole entry, looked up): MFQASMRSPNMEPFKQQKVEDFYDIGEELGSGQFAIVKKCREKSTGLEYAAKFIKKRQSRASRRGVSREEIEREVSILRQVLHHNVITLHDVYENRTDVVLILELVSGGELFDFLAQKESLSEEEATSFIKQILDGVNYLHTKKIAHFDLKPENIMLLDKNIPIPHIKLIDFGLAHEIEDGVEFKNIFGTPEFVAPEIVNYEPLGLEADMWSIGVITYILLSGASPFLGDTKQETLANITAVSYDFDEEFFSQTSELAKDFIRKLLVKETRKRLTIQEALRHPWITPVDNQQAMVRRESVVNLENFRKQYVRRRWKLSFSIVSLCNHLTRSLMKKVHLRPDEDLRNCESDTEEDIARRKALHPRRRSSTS
Chain of Ephrin type-A receptor 2 (Homo sapiens) (P29317 whole entry): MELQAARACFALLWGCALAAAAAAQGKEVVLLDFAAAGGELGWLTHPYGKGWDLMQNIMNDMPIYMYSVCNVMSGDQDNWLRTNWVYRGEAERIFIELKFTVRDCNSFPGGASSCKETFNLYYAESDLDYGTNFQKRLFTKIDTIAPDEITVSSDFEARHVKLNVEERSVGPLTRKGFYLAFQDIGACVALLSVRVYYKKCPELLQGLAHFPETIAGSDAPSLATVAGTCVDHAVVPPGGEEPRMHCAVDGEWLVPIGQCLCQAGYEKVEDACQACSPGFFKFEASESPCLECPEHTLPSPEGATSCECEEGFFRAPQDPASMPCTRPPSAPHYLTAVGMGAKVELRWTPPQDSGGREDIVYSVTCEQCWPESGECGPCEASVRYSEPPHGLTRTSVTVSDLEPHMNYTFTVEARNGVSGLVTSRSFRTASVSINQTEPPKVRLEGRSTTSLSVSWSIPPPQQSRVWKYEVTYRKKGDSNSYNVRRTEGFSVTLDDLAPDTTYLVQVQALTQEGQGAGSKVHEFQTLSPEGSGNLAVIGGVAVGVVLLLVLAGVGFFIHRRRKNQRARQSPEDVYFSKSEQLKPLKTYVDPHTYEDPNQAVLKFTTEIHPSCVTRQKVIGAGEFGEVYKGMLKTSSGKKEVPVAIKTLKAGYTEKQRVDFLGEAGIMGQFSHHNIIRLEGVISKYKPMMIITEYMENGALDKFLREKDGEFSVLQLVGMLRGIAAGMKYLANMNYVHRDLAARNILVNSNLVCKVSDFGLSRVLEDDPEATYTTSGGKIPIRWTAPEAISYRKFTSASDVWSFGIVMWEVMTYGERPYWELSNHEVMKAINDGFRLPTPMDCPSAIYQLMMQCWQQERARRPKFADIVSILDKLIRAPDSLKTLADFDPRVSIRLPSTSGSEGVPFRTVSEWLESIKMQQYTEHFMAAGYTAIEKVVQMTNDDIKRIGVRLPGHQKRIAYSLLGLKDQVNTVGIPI
Chain of Death-associated protein kinase 1 (Homo sapiens) (P53355 whole entry, looked up): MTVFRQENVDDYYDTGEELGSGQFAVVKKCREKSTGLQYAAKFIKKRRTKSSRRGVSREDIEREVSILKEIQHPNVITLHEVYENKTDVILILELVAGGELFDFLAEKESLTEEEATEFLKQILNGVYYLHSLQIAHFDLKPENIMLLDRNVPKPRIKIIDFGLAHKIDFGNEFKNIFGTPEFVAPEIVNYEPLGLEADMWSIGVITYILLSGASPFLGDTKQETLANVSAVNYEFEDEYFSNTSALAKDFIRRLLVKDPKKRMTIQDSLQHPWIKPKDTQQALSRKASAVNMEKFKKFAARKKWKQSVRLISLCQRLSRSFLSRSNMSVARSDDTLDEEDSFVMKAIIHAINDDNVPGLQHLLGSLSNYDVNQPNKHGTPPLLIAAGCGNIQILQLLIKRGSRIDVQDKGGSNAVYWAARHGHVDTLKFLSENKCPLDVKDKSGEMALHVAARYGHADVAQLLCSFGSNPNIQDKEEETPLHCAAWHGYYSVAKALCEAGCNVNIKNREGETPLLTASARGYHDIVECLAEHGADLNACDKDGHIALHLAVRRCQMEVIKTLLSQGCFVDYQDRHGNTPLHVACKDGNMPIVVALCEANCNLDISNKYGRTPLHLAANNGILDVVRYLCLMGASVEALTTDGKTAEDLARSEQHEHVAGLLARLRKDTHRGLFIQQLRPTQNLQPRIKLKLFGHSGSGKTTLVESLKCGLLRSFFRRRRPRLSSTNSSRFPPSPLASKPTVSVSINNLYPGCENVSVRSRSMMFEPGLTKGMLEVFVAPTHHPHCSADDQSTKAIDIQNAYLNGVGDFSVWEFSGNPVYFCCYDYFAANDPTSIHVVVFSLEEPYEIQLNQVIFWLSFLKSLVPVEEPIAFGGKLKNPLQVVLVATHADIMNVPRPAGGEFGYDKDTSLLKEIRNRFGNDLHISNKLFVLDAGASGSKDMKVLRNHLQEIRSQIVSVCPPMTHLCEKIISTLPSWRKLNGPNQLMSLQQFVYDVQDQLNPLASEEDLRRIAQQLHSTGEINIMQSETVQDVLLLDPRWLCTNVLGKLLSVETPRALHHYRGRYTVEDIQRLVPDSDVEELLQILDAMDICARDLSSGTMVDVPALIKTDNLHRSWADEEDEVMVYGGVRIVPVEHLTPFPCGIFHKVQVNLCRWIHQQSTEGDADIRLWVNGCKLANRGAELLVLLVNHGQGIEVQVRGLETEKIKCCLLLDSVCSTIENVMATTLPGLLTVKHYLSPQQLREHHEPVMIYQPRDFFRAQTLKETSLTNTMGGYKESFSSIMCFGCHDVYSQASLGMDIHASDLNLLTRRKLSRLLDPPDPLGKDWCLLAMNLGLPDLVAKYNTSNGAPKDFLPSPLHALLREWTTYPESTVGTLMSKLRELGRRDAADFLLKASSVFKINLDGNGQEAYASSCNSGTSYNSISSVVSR

In general, residual activity refers to the signal under treatment as a percentage of the control signal. Consider `COc1ccc(C(=O)Nc2sc3c(c2C(N)=O)CCCC3)cc1OC`, for which the residual activity in assay [1] came out at 86%; in assay [2] it was 90%; in [3], 105%; in assay [4], 86%; in assay [5], 61%; in [6] it was 101%. In addition, the residual activity turned out to be 98% in assay [7]; 113% in assay [8]; 127% in assay [9]; 125% in assay [10]; 111% in assay [11]; 98% in [12]. Besides, the residual activity in assay [13] amounted to 90%; in assay [14], 92%; in assay [15], 111%; in [16], 109%; in assay [17], 107%; in [18], 110%.

`Cc1ccc(S(=O)(=O)/C=C/C#N)cc1`: the residual activity in assay [1] turned out to be 87%; in assay [2] it was 104%; in assay [3], 105%; in assay [4], 125%; in [5] it was 99%; in assay [6] it was 98%. Besides, the residual activity in [7] worked out at 100%; in [8], 125%; in assay [9], 100%; in assay [10] it was 105%; in assay [11] it was 95%; in assay [12], 96%. Further, the residual activity in assay [13] is 102%; in assay [14] it was 95%; in [15], 92%; in assay [16], 106%; in assay [17] it was 108%; in [18], 103%.
